Reference: PubChem BioAssay AID1619 (SRMLSC, 2009)
In all, about 220,000 compounds went through this assay and about 830 (0.38%) were called active.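 How the source made its calls: active means compound inhibiting the enzyme by more than half at any dose during confirmatory dose-response retesting; inconclusive means strong single-dose inhibitors picked by rank but not retested; inactive means the rest.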 Only a sample is shown. Potency and affinity values are given separately.

molecular target: Leucine aminopeptidase (Plasmodium falciparum (isolate 3D7)) (UniProt Q8IL11); assay: P. falciparum M17LAP inhibitors, primary screen, biochemical, fluorogenic H-Leu-NHMec substrate, 1536-well (AID 1619); settings: recombinant M17LAP, H-Leu-NHMec fluorogenic kinetic assay; at 30 µM; hits give high values;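 further: plate controls were full reaction with DMSO carrier for no effect and no enzyme background for full effect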
Sequence (Q8IL11 whole entry, looked up): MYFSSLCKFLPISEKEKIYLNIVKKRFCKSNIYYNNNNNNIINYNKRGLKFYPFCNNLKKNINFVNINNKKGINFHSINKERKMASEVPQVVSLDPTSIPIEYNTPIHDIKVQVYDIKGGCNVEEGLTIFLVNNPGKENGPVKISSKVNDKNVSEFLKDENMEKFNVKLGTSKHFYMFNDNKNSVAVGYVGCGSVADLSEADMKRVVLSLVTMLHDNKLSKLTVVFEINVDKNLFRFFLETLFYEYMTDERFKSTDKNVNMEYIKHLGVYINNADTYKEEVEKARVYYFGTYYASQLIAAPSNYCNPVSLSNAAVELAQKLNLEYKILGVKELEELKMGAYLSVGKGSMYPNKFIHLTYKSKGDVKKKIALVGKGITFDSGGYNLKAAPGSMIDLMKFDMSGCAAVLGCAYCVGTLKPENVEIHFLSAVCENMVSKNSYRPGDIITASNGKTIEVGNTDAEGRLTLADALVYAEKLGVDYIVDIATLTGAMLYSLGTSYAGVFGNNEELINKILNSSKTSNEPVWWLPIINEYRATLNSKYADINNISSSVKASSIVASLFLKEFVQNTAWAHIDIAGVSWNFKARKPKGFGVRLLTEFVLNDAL

inhibition, inactive:
CCn1cc(C(=O)OCC(=O)N2C(C)CCCC2C)c(=O)c2ccc(C)nc21 (stereo not drawn) 0.44%, CCCCSc1nc(O)c(C2OC(=O)c3c2ccc(OC)c3OC)c(=O)n1C (stereo not drawn) 44.3%, CCSc1nc(O)c(C2OC(=O)c3c2ccc(OC)c3OC)c(=O)n1CC (stereo not drawn) 41.4%, CCCCSc1nc(O)c(C2OC(=O)c3c2ccc(OC)c3OC)c(=O)n1-c1ccccc1 (stereo not drawn) 32%, CCCSc1nc(O)c(C2OC(=O)c3c2ccc(OC)c3OC)c(=O)n1-c1ccccc1 (stereo not drawn) 31.4%, CC1=CCC2C(=O)N(c3ccc(Br)cc3C)C(=O)C2C1 (stereo not drawn) -2.62%, COc1cc(C(=O)O)cc(NC(=O)c2cccs2)c1OC 27%, CC(NS(=O)(=O)c1ccccc1)C(c1cccs1)N1CCOCC1 (stereo not drawn) 3.6%, CCOc1ncccc1C(=O)OCC(=O)NCc1ccc2c(c1)OCO2 -8.27%, O=C(COC(=O)c1cccc(S(=O)(=O)N2CCOCC2)c1)Nc1ncc(C(F)(F)F)cc1Cl 4.29%, C/C(CC(=O)Nc1cc(C)ccn1)=N\NC(=O)c1cccc(C)c1 36.6%, C/C(CC(=O)Nc1cc(C)ccn1)=N\NC(=O)C(=O)Nc1cccc(C)c1 17.6%, c1ccc(CSc2ncnc3c2cnn3-c2ccccc2)cc1 6.75%, CC(=O)CSc1ncnc2c1cnn2-c1ccccc1 -3.85%, O=C1N/C(=C/c2cccn2-c2ccccc2)C(=O)N1Cc1ccccc1F 2.46%, O=C(O)c1cccc(-n2cccc2/C=C2\NC(=O)N(Cc3ccc(F)cc3)C2=O)c1 14.1%, COc1ccc(C(=O)OCC(=O)Nc2nc3c(F)c(F)c(F)cc3s2)cc1OC -4.12%, CCOc1ccccc1OCC(=O)Nc1nnc(COC)s1 -14%, COc1ccc(-c2cc(=O)[nH]c(=O)[nH]2)cc1 6.04%, COc1cccc(-c2cc(=O)[nH][nH]2)c1 -0.06%, COc1ccc(-c2c[nH]c(=O)[nH]c2=O)cc1OC 7.18%, COc1ccc(-c2cn(-c3cccc(C)c3)c(=O)[nH]2)cc1OC 12.5%, Cn1nc(-c2ccc(NCCO)c([N+](=O)[O-])c2)c2ccccc2c1=O -6.44%, Cc1nn(-c2ccccn2)c(N)c1N=O 13.8%, O=C(CN1C2=NCCCN2c2ccccc21)c1cccs1 -10.1%, CCN1C(=O)/C(=C/c2cccs2)SC1=Nc1ccc(OC)cc1 -1.72%, CC(C)c1ccc(OCC(=O)Nc2cccc(C(=O)Nc3ccccc3C(=O)O)c2)cc1 5.28%, COc1ccc(OCC(=O)Nc2cccc(C(=O)Nc3ccccc3C(=O)O)c2)cc1 37%, Cc1cc2nc(SC(C)C(=O)O)[nH]c2cc1C (stereo not drawn) 19.5%, CC(Sc1nc2ccccc2[nH]1)C(=O)O (stereo not drawn) 4.99%, COc1ccc(-n2nc(N)c3c(=O)oc(N(C)C)nc32)cc1 3.39%, COC(=O)c1cccc(CN2C(=O)SC(Nc3ccccc3)C2=O)c1 (stereo not drawn) 2.34%, Cc1ccc(N(CC(N)=O)C2SC(=O)N(Cc3ccccc3)C2=O)cc1 (stereo not drawn) 8.98%, COC(=O)c1cccc(CN2C(=O)SC(Nc3ccc(C)cc3)C2=O)c1 (stereo not drawn) 2.69%, NC(=O)CN(c1ccccc1)C1SC(=O)N(Cc2ccccc2)C1=O (stereo not drawn) -3.19%, O=C(O)CN1C(=O)SC(Nc2ccccc2)C1=O (stereo not drawn) 15.1%, Cc1ccc(NC2SC(=O)N(Cc3cccc(C(=O)O)c3)C2=O)c(C)c1 (stereo not drawn) -1%, O=C1Nc2ccccc2S/C1=C/c1cccs1 4.97%, CCCCCCOc1cccc(N)c1 -6.2%, COc1ccc(S(=O)(=O)N(CC(=O)N/N=C/c2cccs2)c2cc(C)cc(C)c2)cc1OC -9.62%, Cc1ccc(O)c(CNn2cnnc2)c1 -3.08%, C/C(=N\O)c1oc2ccc3c(C)cc(=O)oc3c2c1C 2.81%, COc1nc(N(CC(N)=O)S(=O)(=O)c2ccccc2)nc(C)c1Cl -8.61%, Cc1ccc(-n2nnnc2CN2CCCCC2)cc1 -0.54%, COC(=O)c1scc(C)c1N/N=C(\C)c1cc(F)c(Cl)cc1F -1.99%, Cn1ncc(Cl)c1C(=O)N/N=C/c1cc2c(cc1[N+](=O)[O-])OCO2 10.6%, CCCc1ncc(C(O)c2ccc(OC)cc2)n1C (stereo not drawn) -6.37%, Cc1ccc(NC(=O)CN(C)C(=O)CSc2nc(C)cs2)cc1 -4.97%, Cc1ccc(CNC(=O)CSc2n[nH]c(N)n2)cc1 16.9%, Cc1ccc(Oc2ccc(NC(=O)CSc3n[nH]c(N)n3)cc2)cc1 -7.16%, Cc1ccc(NC(=O)CN(C)C(=O)CSc2nc3ccccc3o2)cc1 3.63%, CCn1ncc(/C=N\NC(=O)c2ccc3c(c2)c(C)c(C)n3Cc2ccccc2)c1C 8%, Cc1c(C(=O)N2CCN(Cc3ccc4c(c3)OCO4)CC2)cccc1[N+](=O)[O-] 11.8%, COc1ccc(Nc2nc(C(=O)N3CCc4cc(OC)c(OC)cc4C3)cs2)cc1 -3.32%, COc1ccc(NC(=O)COC(=O)c2ccco2)c([N+](=O)[O-])c1 -7.81%, CN(Cc1cnccn1)C(=O)CC1C(=O)NCCN1Cc1c(F)cccc1Cl (stereo not drawn) 4.09%, CCCCc1ccc(NC(=O)N[C@@H](CC(C)C)C(=O)O)cc1 -4.28%, CCCCc1ccc(NC(=O)N[C@@H](C)C(=O)O)cc1 -2.39%, CCc1ccc(NC(=O)N[C@H](C(=O)O)C(C)CC)cc1 (stereo partly drawn) -1.8%, CCc1ccc(C(=O)NC(C(=O)O)C(C)C)cc1 (stereo not drawn) 56.2%, CCCCc1ccc(NC(=O)C(C)CC)cc1 (stereo not drawn) 4.63%, CCCCCOc1ccc(C(=O)NC(C(=O)O)C(C)C)cc1 (stereo not drawn) 46.7%, CC(C)(C)NC(=O)CN(Cc1ccc(F)cc1)C(=O)Cn1nnc(-c2ccc(F)cc2)n1 2.63%, Cc1cccc(OCCCOc2cccc3cccnc23)c1C -0.78%, C[C@@H](C(=O)N1CCN(C(=O)OC(C)(C)C)CC1)n1cc(CCC(=O)O)nn1 3.71%, Cc1ccc(SCCn2nc(C(=O)O)c3ccccc3c2=O)cc1 11.2%, Cc1cccc(NS(=O)(=O)c2ccc3c(c2)NC(=O)CC(=O)N3)c1 0.82%, O=C(Nc1sc2c(c1C(=O)O)CCCCC2)c1ccccc1 54.2%, COc1ccc(NC(=O)c2c(NC(=O)CCC(=O)O)sc3c2CCCCC3)cc1 46%, COc1ccccc1NC(=O)c1c(NC(=O)CCC(=O)O)sc2c1CCCCC2 12%, CCOC(=O)c1ccc(NC(=O)c2c(NC(=O)CCC(=O)O)sc3c2CCCCC3)cc1 4.02%, Cc1ccccc1C(=O)Nc1sc2c(c1C(=O)O)CCC2 25.7%, CCOc1ccccc1NC(=O)c1c(NC(=O)CCC(=O)O)sc2c1CCCCC2 3.19%, O=C(NCCC(c1ccccc1)c1ccccc1)c1cnccn1 -1.23%, COc1ccc(C)cc1NC(=O)C(OC(=O)CNC(=O)c1ccc(Br)cc1)c1ccccc1 (stereo not drawn) -14.5%, CN(C)S(=O)(=O)c1ccc(NC(=O)Cn2ccsc2=N)cc1 0.8%, c1ccc(-c2nc(NCC3CCCO3)c3oc4ccccc4c3n2)cc1 (stereo not drawn) -4.77%, Cc1noc(C)c1COc1ccc(C(=O)OCC(=O)Nc2ccc3c(c2)OCO3)cc1 4.59%, COc1ccc2[nH]c(C)c(CCNC(=S)Nc3ccc(F)cc3)c2c1 -5.1%, O=C(Cn1cc2c(n1)CCCC2)N1CCc2ccccc21 3.11%, COc1ccccc1N1CC(C)C(=O)NC1=S (stereo not drawn) 8%, Cc1onc(-c2ccccc2)c1C(=O)NNC(=S)NC(=O)c1ccc(Br)cc1 44.1%, Cc1ccccc1C(=O)NC(=S)NCC(=O)c1ccccc1 0.75%, Cc1ccccc1C(=O)NCC(=O)NNC(=S)NC(=O)c1ccccc1C 63.2%, Cc1onc(-c2ccccc2)c1C(=O)NC(=S)NNC(=O)c1ccc(O)cc1 14.3%, Cc1ccccc1C(=O)NNC(=S)NC(=O)c1ccc(Cl)cc1Cl 90.7%, Cc1ccccc1C(=O)NNC(=S)NC(=O)c1cccnc1 80.7%, Cc1ccc(NC(=O)CN(c2ccccc2)S(=O)(=O)N(C)C)cc1 -5.3%, CCOC(=O)c1cnc2c(C(F)(F)F)cccc2c1N1CCOCC1 6.02%, C/C(CC(=O)N(C(C)C)C(C)C)=N\NC(=O)COc1ccc(Cl)cc1Cl 7.13%, Cc1ccc(C(=O)Nc2ccc3cn[nH]c3c2)cc1S(=O)(=O)N1CCCCC1 4.67%, CCOC(=O)NC(=O)CSc1nnnn1-c1ccccc1 0.74%, OCC(O)C1OC(Nc2ccc(Cl)cc2)C(O)C1O (stereo not drawn) 2.43%, Cc1nn(S(=O)(=O)c2cccc([N+](=O)[O-])c2)c(C)c1Br 10.8%, Cc1ccc(NC(=O)COC(=O)Cn2c(C)csc2=O)cc1C 4.89%, COc1ccc(N=Nc2c(N)n[nH]c2N)cc1 9.88%, COC(=O)c1ccccc1N=Nc1c(N)n[nH]c1N 12.4%, Nc1n[nH]c(C2CC2)c1N=Nc1ccc(Cl)cc1 18.4%, Nc1nn(-c2ccccc2)c(N)c1N=Nc1ccccc1 -19.2%, Cc1[nH]nc(N)c1N=Nc1ccc(Br)cc1 -1.99%, Nc1n[nH]c(N)c1N=Nc1ccc(Cl)cc1Cl 47.6%, Nc1nn(-c2ccccc2)c(N)c1N=Nc1cccc(F)c1 -3.61%, Nc1n[nH]c(N)c1N=Nc1ccc2c(c1)OCO2 -3.08%
